# Rows were chosen to be rich in hits. Some 1.7% of all compounds tested hit in one or more screens of this group.
# NOD2-RIPK2 inh = NOD2-RIPK2 protein interaction inhibition. O43353. CHO BLA complementation NOD2-RIPK2, CCF4 ratio. inhibition, % at 4.98 µM. actives 0.38% (n = 360,000). AID 624267; in the data active = inhibition above about 21%;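 note: 0% = vehicle only and 100% = reference blocker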
# Target sequence (O43353 whole entry, looked up): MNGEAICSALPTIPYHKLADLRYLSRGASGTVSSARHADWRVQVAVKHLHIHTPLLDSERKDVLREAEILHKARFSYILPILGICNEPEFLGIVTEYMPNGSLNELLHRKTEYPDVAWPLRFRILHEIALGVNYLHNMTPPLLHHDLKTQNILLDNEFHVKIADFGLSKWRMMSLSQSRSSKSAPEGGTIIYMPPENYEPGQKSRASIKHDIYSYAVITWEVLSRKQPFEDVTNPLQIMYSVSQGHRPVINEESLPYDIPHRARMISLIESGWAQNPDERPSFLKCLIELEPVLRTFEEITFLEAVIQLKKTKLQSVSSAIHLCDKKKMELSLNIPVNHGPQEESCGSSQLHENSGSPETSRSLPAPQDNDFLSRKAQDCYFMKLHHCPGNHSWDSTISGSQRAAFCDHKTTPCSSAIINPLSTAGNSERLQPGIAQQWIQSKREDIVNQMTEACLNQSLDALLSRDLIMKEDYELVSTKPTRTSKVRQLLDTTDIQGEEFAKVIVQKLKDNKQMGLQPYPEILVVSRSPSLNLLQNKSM
# Myeloid diff MLP = compounds promoting myeloid differentiation | ER-HoxA9 myeloid progenitors, lysozyme-GFP differentiation, flow cytometry | calls only at 10 µM | actives 1% (n = 360,000);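 active = normalized GFP-positive differentiation at or above the plate's own cutoff, the solvent-only control mean plus 3 SD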;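 note: cells exposed to compound for four days before flow analysis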
# TLR4-MyD88 BLA = inhibitors of human TLR4-MyD88 binding; AID 861; inhibition, % at 8.4 µM; actives 0.18% (n = 200,000); HeLa CL3-4 TLR4/MyD88 BLA complementation, FRET ratio; in the data active = inhibition above about 25%;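 note: 0% = vehicle and 100% = reference inhibitor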
# ABCB6 inh 2 = human ABCB6 transporter inhibition; K562-ABCB6 porphyrin accumulation, flow cytometry, 1 h; hits give low values; fluorescence ratio to DMSO, % at 10 µM; AID 602162; actives 0.19% (n = 360,000);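 active = fluorescence ratio to DMSO below 75%, the collection mean minus 3 SD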;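 note: signal is porphyrin accumulated inside mitochondria; 100% equals median channel fluorescence of DMSO control wells; lower ratio means ABCB6 inhibition with less porphyrin fluorescence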
# TLR9-MyD88 inh = blocks human TLR9 binding to MyD88. CHO BLA complementation TLR9-MyD88, CCF4 FRET ratio. inhibition, % at 4.98 µM. actives 0.21% (n = 340,000). AID 504734;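 active = inhibition above the mean over all tested compounds plus 3 SD, cut at about 21% in these data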;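 note: 0% = DMSO only wells and 100% = clavulanate BLA inhibitor control wells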
# The depositor's hits bear a star; i = inactive; x = no result shown; + = active, no number.
SMILES,NOD2-RIPK2 inh,Myeloid diff MLP,TLR4-MyD88 BLA,ABCB6 inh 2,TLR9-MyD88 inh
Cc1cc(=O)oc2c(C)c(OCC(=O)NCc3ccccn3)ccc12,-6.0,i,x,102.0,-1.9
O=C(Cc1ccccc1[N+](=O)[O-])NCCC1=CCCCC1,-11.9,+,3.8,91.0,2.6
Cc1cc(C(=O)O)ccc1N/C=C1\CCCC(C)C1=O (centres undefined),-10.4,i,-2.4,96.0,-5.3
CC(C)CNS(=O)(=O)c1ccc(CCC(=O)NCc2cccnc2)cc1,-7.5,+,15.8,97.0,2.2
CCn1c(SCC(=O)NC2(C#N)CCCCC2)nc2ccccc2c1=O,-9.9,i,x,96.0,1.4
O=S(=O)(N/N=C1/CC(c2ccccc2)Oc2ccccc21)c1ccccc1 (centres undefined),4.9,+,x,135.0,-6.4
O=C(NCc1ccccc1Cl)C1CCCN(c2ncnc3c2nc2n3CCCCC2)C1 (centres undefined),-5.5,+,x,97.0,-0.3
Cc1cccc(OCC(=O)N2CCN(c3nnc(-c4ccccc4)c4ccccc34)CC2)c1,1.3,i,x,98.0,-12.2
O=C(CSc1nc2ncc(Cl)cc2[nH]1)c1c[nH]c2ccccc12,-2.2,+,x,112.0,8.7
Cc1nc([N+](=O)[O-])nn1C12CC3CC(CC(Cl)(C3)C1)C2,2.2,i,9.8,104.0,-1.4
O=[N+]([O-])c1ccc(N/N=C/c2cn(Cc3ccc(F)cc3)c3ccccc23)nc1,0.1,+,-4.3,269.0,5.0
CCc1ccc(/C=C2/SC(=S)N(CCC(=O)Nc3cccnc3)C2=O)cc1,-4.2,i,x,103.0,-1.9
Cc1ccc(S(=O)(=O)NCCC(=O)Nc2cc(S(=O)(=O)N(C)C)ccc2C)cc1C,2.8,x,x,103.0,1.6
COc1ccc(-c2cnc3c(c2)C(=O)N([C@H](C)CO)C[C@H](C)[C@H](CN(C)C(=O)Cc2cccnc2)O3)cc1,-17.6,i,x,99.0,-4.1
CN=C1SC(C(=O)Nc2ccccc2Cl)CC(=O)N1c1ccc(OC(F)(F)Cl)cc1 (centres undefined),0.3,x,-10.7,95.0,-15.3
CCCCN(C(=O)c1cc(=O)[nH]c2ccccc12)c1c(N)n(CCCC)c(=O)[nH]c1=O,0.6,+,x,102.0,-0.3
COc1cc(N=Nc2cccc(S(N)(=O)=O)c2)c2ccccc2c1N,-3.2,+,x,220.0,-3.7
O=C1CCC(c2ccccc2)c2ccccc21 (centres undefined),5.8,i,x,81.0,x
CCN1/C(=C2/OC(=S)N(C)C2=O)Sc2ccccc21,2.9,i,8.5,101.0,-2.3
CSc1ccccc1NC(=O)CSc1nnc(CNC(=O)c2ccccc2F)n1C,-2.6,i,x,94.0,0.8
Cc1cc(NCC2CCCCC2)nc2ccccc12,-10.2,+,x,163.0,9.6
O=[N+]([O-])c1ccc(NCCOc2ccccc2Cl)nc1,0.8,+,x,196.0,5.6
O=C(c1ccccc1)N1C(=O)C(c2ccccc2)Oc2ccccc21 (centres undefined),-9.0,i,x,109.0,-5.7
COc1ccc(C2c3ccc(O)cc3Oc3ncn4nc(-c5cccnc5)nc4c32)cc1OC (centres undefined),-6.3,+,x,99.0,-0.6
Cc1cc2c(cc1C)NC(CC(=O)NCc1ccccc1)C(=O)N2 (centres undefined),-6.7,+,-6.9,159.0,-7.7
SMILES,NOD2-RIPK2 inh,Myeloid diff MLP,TLR4-MyD88 BLA,ABCB6 inh 2,TLR9-MyD88 inh
O=C(c1ccc2c3c(cccc13)CC2)C1CCCN(C(=O)c2ccc[n+]([O-])c2)C1 (centres undefined),-11.7,i,x,98.0,-5.0
CCc1ccc(CN(Cc2cccnc2)C(=O)/C=C/c2ccc(OC)cc2)cc1,-5.8,+,x,133.0,-3.6
C=CCOC(=O)C1=C[C@@H](c2ccc(C(F)(F)F)cc2)[C@H](CCCO)[C@@H](OCC)O1,-1.1,i,-15.9,96.0,-5.7
CC(C)/C=C1\CC/C(=C\c2ccc(N(C)C)cc2)C1=O,-2.0,+,16.7,205.0,-4.2
C=CC[C@H](CC(=O)NCCO)C(=O)N[C@H](COC(=O)[C@@H](CC=C)Cc1ccc(F)cc1)Cc1ccccc1,-18.8,i,x,94.0,-0.7
C=CCNC(=O)N1CCCC(N2CCN(c3ccccc3OC)CC2)C1 (centres undefined),-6.0,i,x,99.0,-7.6
O=C(NC1CC1)c1cc2c(s1)CS(=O)(=O)C2,0.9,i,-5.1,110.0,-16.6
COC(=O)c1sccc1NC(=O)c1ccc(C)cc1,4.8,i,x,84.0,7.5
CCc1cc2c(cc3c(=O)n(CC(=O)N4CCN(C)CC4)ncn32)s1,1.4,i,x,101.0,2.0
N#C/C(=C\Nc1ccccc1SC(F)(F)F)c1nc(-c2ccccc2)cs1,0.0,i,-2.6,105.0,-4.4
Cc1ccc2[nH]cc(CCNS(=O)(=O)c3ccc(F)cc3)c2c1,2.0,i,x,101.0,-3.1
Cc1c(CCC(=O)NCCCn2ccnc2)c(=O)oc2c(C)c3oc4c(c3cc12)CCCC4,-5.2,+,x,99.0,-2.9
CCCn1nc(C(=O)Nc2nc(-c3ccccn3)cs2)c2ccccc2c1=O,-17.1,+,x,96.0,-7.1
O=C(CCN1C(=O)NC2(CCCC2)C1=O)Nc1ccc(-c2nc3ccccc3s2)cc1,14.8,+,x,111.0,-4.5
CCn1c2ccccc2c2cc(NC(C)=O)ccc21,-11.2,i,-0.7,100.0,4.0
NNC(=O)c1sc(-c2ccc(Cl)cc2)cc1N,-1.3,+,-2.6,135.0,-7.9
O=C(NCc1ccc2c(c1)OCO2)C1CCCN(S(=O)(=O)c2cccc3nonc23)C1 (centres undefined),1.6,i,-0.1,104.0,-10.0
CC(NC(=O)c1ccc(NC(=O)CC2SC(N3CCCC3)=NC2=O)cc1)c1ccc(S(N)(=O)=O)cc1 (centres undefined),8.3,i,x,104.0,-6.0
CN(O)/C=C1\C(=O)Nc2ccccc21,8.9,i,-7.8,93.0,-3.7
COc1ccc(NC(=O)CCN2C(=O)c3ccncc3C2=O)cc1OC,-5.7,i,x,103.0,-1.3
CC1=N/C(=C\c2ccc(OC(C)C)cc2)C(=O)N1c1ccc(C(=O)O)cc1,0.6,+,-19.1,106.0,-11.8
COc1ccc(-n2nc3c(N4CCC(C(=O)N5CCC(C)CC5)CC4)nnc(C)c3c2C)cc1,7.7,+,x,201.0,2.5
O=C(NCCc1ccc(Cl)cc1)c1nnc(Cc2ccc(Cl)cc2)o1,6.3,i,0.4,95.0,-11.7
CC1(C)N=C(N)N=C(N)N1c1ccc(F)cc1F,-5.9,+,2.5,97.0,-8.1
O=C1/C(=C\c2ccc(Br)o2)SC(=Nc2ccccc2)N1c1ccccc1,-9.8,+,6.0,100.0,3.4
CC(C)(C)c1ccc(OC(=O)N2CCOCC2)cc1,-4.0,+,x,97.0,-3.0
CN(C)CCCNC(=O)C(=O)NCC1CCCO1 (centres undefined),4.2,i,6.2,99.0,5.5

# High-throughput results (PubChem)
